According to PubChem BioAssay (Tox21):
Records with an inconclusive call do not appear. Active and inactive are the calls of the source. Calls follow the shape of the dose curve; as a rule, active = well fitted cell-killing curve with a large enough effect in the repeat runs; inconclusive = weak or mixed curves, or effect the other way; inactive = flat fitted curve, though single readings scatter.

Experiment: cAMP Responsive Elements (CRE) small molecule antagonists, cell-based qHTS assay: qHTS cell viability counter screen (AID 2060913); also: nearly all actives have a fitted effect of over 40% in size
Conditions: CRE-bla HEK293T viability, CellTiter-Glo luminescence, 5 h; series mostly up to 92.4 µM; viability change, negative = cytotoxic: at the top concentration
Excerpt: U.S. Tox21 Program National Center for Advancing Translational Sciences [NCATS] Division of Preclinical Innovation [DPI] U.S. Environmental Protection Agency [EPA] National Institutes of Environmental Health Sciences [NIEHS] National Toxicology Program [NTP] U.S. Food and Drug Administration [FDA] Tox21 Assay Overview: CREB (cyclic-AMP Responsive Element Binding Protein) is a cellular transcription factor. It binds to certain DNA sequences called cAMP Responsive Elements (CRE) and regulates the transcription of the genes. […] This cell line can be used to find agonists/antagonists of the cyclic AMP signaling pathway. The activation of the report gene under culture conditions can be detected by fluorescence intensity. This cell line has been used to screen the Tox21 10K compound library to identify agonists that induce oxidative stress. The cytotoxicity of the Tox21 compound library against the CRE-bla cell line was tested in parallel by measuring the cell viability using CellTiter-Glo assay (Promega, Madison, WI) in the same wells.
Tox21 Assay Protocol Summary: CRE-bla Hek 293T cells were suspended in assay medium (DMEM containing 10% dialyzed FBS, 0.1 mM NEAA, 1 mM sodium pyruvate and 25 mM HEPES) and dispensed at 2,000 cells/4 uL /well into 1536-well black wall/clear bottom plates using a Multidrop Combi (ThermoFisher Scientific, Waltham, MA) dispenser. After the assay plates were incubated at 37 C/5% CO2 for 18 hrs, 23 nL of compounds dissolved in DMSO, positive controls or DMSO only was transferred to the assay plate by a pintool workstation (Kalypsys, San Diego, CA), followed by addition of 1 uL of 1.25uM NKH477 (0.25 uM as final concentration) in assay medium using a Flying Reagent Dispenser (Aurora Discovery, San Diego, CA). The plates were incubated at 37 C and 5% CO2 for 3 hrs. Then 1 uL of LiveBLAzer B/G FRET substrate (Invitrogen, Carlsbad, CA) was added to each well using Bioraptr Flying Reagent Dispenser (FRD, Aurora Discovery, San Diego, CA). The plates were incubated at room temperature for 2 h, then fluorescence intensities were measured using an Envision plate reader (PerkinElmer, Shelton, CT) at Excitation 405nm, Emission 460nm and 530nm. The % activity was determined from the ratio of 460nm/530nm. For cell viability readout that measures cytotoxicity, 4 uL /well of CellTiter-Glo reagent was added into the assay plates using Bioraptr FRD. After 30 min incubation at room temperature, the luminescence intensity in the assay plates was measured using a ViewLux (PerkinElmer, Shelton, CT) plate reader.
% is scaled to controls: 0 for no effect and ±100 for the full control effect.

Q: With CCCOCCOCCOCCO as the compound, how does the “viability change, negative = cytotoxic” value read?
A: 4.69% (inactive)

Q: With CC(O)c1ccccc1 (stereo not given) as the compound, how does the “viability change, negative = cytotoxic” value read?
A: 13.1% (inactive)

Q: Which “viability change, negative = cytotoxic” value does the source give for CCOC(=O)CC(=O)c1cc(F)c(Cl)nc1Cl here?
A: -1.94% (inactive)

Q: With CC(=O)OCC(=O)[C@@]12OC(C)(C)O[C@@H]1C[C@H]1[C@@H]3C[C@H](F)C4=CC(=O)C=C[C@]4(C)[C@@]3(F)[C@@H](O)C[C@@]12C as the compound, how does the “viability change, negative = cytotoxic” value read?
A: -6.12% [at 42.5 µM] (inactive)

Q: Which “viability change, negative = cytotoxic” value does the source give for CCC(CO)CO here?
A: 0.0375% (inactive)

Q: With CC[N+]1(CC)CCC(=C(c2ccccc2)c2ccccc2)C1C (stereo not given) as the compound, how does the “viability change, negative = cytotoxic” value read?
A: -1.37% [at 42.5 µM] (inactive)

Q: With CC(=O)CC(=O)Nc1ccc2[nH]c(=O)[nH]c2c1 as the compound, how does the “viability change, negative = cytotoxic” value read?
A: 4.01% (inactive)

Q: For CN(C)CCCOC1(Cc2ccccc2)CCCCCC1, which “viability change, negative = cytotoxic” value is on record?
A: -5.9% [at 42.5 µM] (inactive)

Q: For CCC(=O)O[C@]1(C(=O)COC)[C@@H](C)C[C@H]2[C@@H]3CCC4=CC(=O)C=C[C@]4(C)C3(F)[C@@H](O)C[C@@]21C (stereo not given in full), which “viability change, negative = cytotoxic” value is on record?
A: -0.85% [at 42.5 µM] (inactive)

Q: With CCCCCOC(=O)c1ccc(O)cc1 as the compound, how does the “viability change, negative = cytotoxic” value read?
A: -13% (inactive)

Q: For CCC(C)c1ccccc1 (stereo not given), which “viability change, negative = cytotoxic” value is on record?
A: 5.44% (inactive)

Q: Which “viability change, negative = cytotoxic” value does the source give for c1ccc2c(c1)CCC2 here?
A: 0.0194% (inactive)

Q: For O=C(O)c1ccc[n+]([O-])c1, which “viability change, negative = cytotoxic” value is on record?
A: 4.95% [at 42.5 µM] (inactive)

Q: Which “viability change, negative = cytotoxic” value does the source give for N=c1ccn2c(n1)O[C@H]1[C@H](O)[C@@H](CO)O[C@H]12 here?
A: -1.06% (inactive)

Q: Which “viability change, negative = cytotoxic” value does the source give for CC(C)(C)C(=O)Oc1ccc(S(=O)(=O)Nc2ccccc2C(=O)NCC(=O)O)cc1 here?
A: 0.277% [at 42.5 µM] (inactive)

Q: With O=C(O)c1[nH]n(-c2ccc(S(=O)(=O)O)cc2)c(=O)c1N=Nc1ccc(S(=O)(=O)O)cc1 as the compound, how does the Potency read?
A: inactive

Q: With O=C1OC2(c3ccccc31)c1ccc(O)c(Br)c1Oc1c2ccc(O)c1Br as the compound, how does the “viability change, negative = cytotoxic” value read?
A: -11.7% (inactive)

Q: For CCCC=O, which “viability change, negative = cytotoxic” value is on record?
A: -0.583% (inactive)

Q: Which “viability change, negative = cytotoxic” value does the source give for CCCCC/C=C\CCC=O here?
A: -0.234% (inactive)

Q: With CN(C)CCCN as the compound, how does the Potency read?
A: inactive

Q: For Cc1cc(CCC(=O)OCCOCCOCCOC(=O)CCc2cc(C)c(O)c(C(C)(C)C)c2)cc(C(C)(C)C)c1O, which “viability change, negative = cytotoxic” value is on record?
A: 3.17% (inactive)

Q: With COC(=O)c1ccccc1C(=O)c1ccc(OCCN2CCCCC2)cc1 as the compound, how does the “viability change, negative = cytotoxic” value read?
A: 3.64% [at 42.5 µM] (inactive)

Q: For CCOC(=O)c1ccc(NC(=O)CN2CCCCC2)cc1, which “viability change, negative = cytotoxic” value is on record?
A: 2.87% [at 42.5 µM] (inactive)

Q: Which “viability change, negative = cytotoxic” value does the source give for Nc1nc(=S)c2[nH]cnc2[nH]1 here?
A: -13% (inactive)

Q: Which “viability change, negative = cytotoxic” value does the source give for ClC(Cl)Cl here?
A: 14.1% (inactive)

Q: Which “viability change, negative = cytotoxic” value does the source give for NC(N)=NS(=O)(=O)c1ccc(N)cc1 here?
A: 6.52% [at 42.5 µM] (inactive)

Q: Which “viability change, negative = cytotoxic” value does the source give for C=CC(C)(CCC=C(C)C)OC(=O)/C=C/c1ccccc1 (stereo not given) here?
A: -11.8% (inactive)

Q: For CC(C)(C)c1ccc(C=O)cc1, which “viability change, negative = cytotoxic” value is on record?
A: 0.406% (inactive)

Q: Which “viability change, negative = cytotoxic” value does the source give for CC1CCC(C(C)(C)S)C(=O)C1 (stereo not given) here?
A: 3.98% (inactive)

Q: For NC(=O)Nc1ccccc1, which “viability change, negative = cytotoxic” value is on record?
A: 1.16% (inactive)

Q: With CC(C)CCOC(=O)CC(C)C as the compound, how does the “viability change, negative = cytotoxic” value read?
A: 3.73% (inactive)

Q: For C/C(C=O)=C\c1ccccc1, which “viability change, negative = cytotoxic” value is on record?
A: 0.272% (inactive)

Q: Which Potency does the source give for CC(=O)CC/C=C(\C)CCC=C(C)C here?
A: inactive

Q: Which “viability change, negative = cytotoxic” value does the source give for O=C(O)c1ccc(OCCCOc2ccc(C(=O)O)cc2)cc1 here?
A: 8.26% [at 42.5 µM] (inactive)

Q: With CCCCCCCC/C=C/CCCOC(C)=O as the compound, how does the “viability change, negative = cytotoxic” value read?
A: 3.93% (inactive)

Q: With COP(=O)(OC)OC(c1ccc(Cl)cc1)P(=O)(OC)OC (stereo not given) as the compound, how does the “viability change, negative = cytotoxic” value read?
A: 5.8% [at 42.5 µM] (inactive)

Q: With FC(F)(F)c1ccccc1Cl as the compound, how does the “viability change, negative = cytotoxic” value read?
A: -1.19% (inactive)

Q: For O=c1c(O)c(O)c1=O, which “viability change, negative = cytotoxic” value is on record?
A: 6.01% (inactive)

Q: For Cc1ccc(O)cn1, which “viability change, negative = cytotoxic” value is on record?
A: 3.11% (inactive)

Q: For COc1ccc(C(=O)Nc2ccccc2)cc1[N+](=O)[O-], which “viability change, negative = cytotoxic” value is on record?
A: 1.06% (inactive)
